# Assay outcomes: PubChem BioAssay, several laboratories
# MazF activator = MazEF (E. coli) toxin RNase activation. FAM/BHQ RNA-DNA oligo cleavage fluorescence, 5 h. AID 504720. 0.32% of 350,000 active. activation, % at 20 µM. P0AE70; in the data active = activation above about 50%
# Target sequence (P0AE70 whole entry, looked up): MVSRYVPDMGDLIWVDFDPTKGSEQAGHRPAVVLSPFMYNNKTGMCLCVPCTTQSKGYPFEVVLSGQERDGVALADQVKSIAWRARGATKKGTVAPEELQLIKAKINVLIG
# CCHFV vOTU inh = blocks the CCHF virus ovarian tumor domain protease; CCHFV vOTU protease, Pep-AMC fluorescence; inhibition, % at 11.5 µM; 0.55% of 370,000 active; AID 651958; in the data active = inhibition above about 30%
# Vc quorum ag = inducers of Vibrio cholerae quorum light production without autoinducers; V. cholerae BH1578 lux reporter, luminescence, 6 h; activation, % at 18.7 µM; 0.16% of 350,000 active; in the data active = activation mostly above about 9.7%, no sharp cut-off
# DUSP3 inh = inhibitors of human VHR1 phosphatase (DUSP3); P51452; recombinant VHR phosphatase, pNPP absorbance; inhibition, % at 13.3 µM; 0.52% of 290,000 active; AID 1654; in the data active = inhibition above about 50%
# Target sequence (P51452 whole entry, looked up): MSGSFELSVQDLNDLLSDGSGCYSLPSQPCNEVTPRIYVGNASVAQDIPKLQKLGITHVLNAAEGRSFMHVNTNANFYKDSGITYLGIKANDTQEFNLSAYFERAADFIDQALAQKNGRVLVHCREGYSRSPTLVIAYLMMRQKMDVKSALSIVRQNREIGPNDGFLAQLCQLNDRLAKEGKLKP
# Yp Topo-I inh = Y. pestis Topo-I inhibition via cleavage products; Y. pestis Topo-I cleavage product accumulation, plate reader; activity, % at 10 µM; 0.064% of 360,000 active; AID 504884; in the data active = activity above about 50%, passing the limit was not always enough
# PrPC surface inh = reduces human prion protein on the cell surface; cell surface PrPC, TR-FRET read-out; inhibition, % at 13.8 µM; 0.43% of 370,000 active; in the data active = inhibition above about 24%
# PrPC confirm = confirmation of inhibitors of cell surface human prion protein; cell surface PrPC level, TR-FRET; inhibition, % at 13.8 µM; shares compounds with PrPC surface inh; 65% of 1,500 active; in the data active = inhibition above about 25%
# LD9 tox = kills or reduces viability of LD9 cells in PrPc counter-screen. shares compounds with PrPC surface inh. LD9 cells cytotoxicity, luminescence viability. inhibition, % at 13.8 µM. 29% of 1,500 active. AID 743201; in the data active = inhibition above about 9.5%
# Hits are given with their value; 0 = inactive; - = no result shown; ! = repeats disagree. Compounds with a hit are over-represented: about 1.8% of the library has one in this group of screens.
SMILES,MazF activator,CCHFV vOTU inh,Vc quorum ag,DUSP3 inh,Yp Topo-I inh,PrPC surface inh,PrPC confirm,LD9 tox
Cc1cc(=O)[nH]c(SCC(=O)Nc2ccc(Cl)cc2)n1,-,0,-,-,-,0,-,-
OC[C@@H]1CN(Cc2ccc(Cl)cc2)C[C@H](n2cnc3c(NC4CCC4)ncnc32)O1,-,0,0,-,0,26.1,0,0
Cc1ccc2nc(N3C(=O)C(O)=C(C(=O)c4ccco4)C3c3ccc(O)cc3)sc2c1 (centres undefined),-,0,0,0,0,0,-,-
Cc1nc(SC2CCOC2=O)c2c(C)c(C)sc2n1 (centres undefined),0,0,0,0,0,98.1,102.6,0
CCCc1cc2c(OC)ccc(O)c2c(=O)n1C,-,0,-,-,-,0,-,-
CC(C)Oc1ccc(CNC(=O)c2ccc3c(c2)N(C)CCS3)cc1,0,0,0,0,0,25.4,44.1,0
O=S(=O)(Nc1cccnc1)c1ccc(Br)c2ccccc12,0,0,0,0,0,36,43,0
O=C1/C(=C/c2ccco2)CCc2ccccc21,0,0,0,0,0,0,-,-
COc1ccc(NC(=S)NC(NC(=O)c2cccc(Cl)c2)C(Cl)(Cl)Cl)c([N+](=O)[O-])c1 (centres undefined),0,0,0,0,0,0,-,-
COc1cccc(-n2nc3c(=S)[nH]nc(C)c3c2C)c1,0,0,0,0,0,0,-,-
COc1ccc(/C=C2\CCCC(C(=O)C(F)(F)F)=C2O)cc1OC,-,-,-,0,-,-,-,-
c1cncc(-c2ccc3ncnc(NCc4ccc5c(c4)OCO5)c3c2)c1,0,0,0,-,0,0,-,-
CO[C@H]([C@H](C)/C=C/N(C)C=O)[C@@H](C)C(=O)CC[C@H](C)[C@H](O)[C@H](C)[C@H]1OC(=O)/C=C/C(C)=C/C[C@H](O)C[C@@H]2C=CC[C@@H](C[C@H](OC)C(C)(O)[C@@H](OC)C[C@@H](OC)[C@@H]1C)O2 (some centres undefined),-,-,-,-,-,47,42,25
COC(=O)C[C@H]1CC[C@H]2[C@@H](COc3ccc(NC(=O)Nc4ccccc4)cc3C(=O)N2C)O1,-,0,-,-,-,0,-,-
CCNc1ccc(S(=O)(=O)NCCN(C)C)cc1[N+](=O)[O-],0,0,0,0,0,0,-,-
CC(=O)c1sc(C(C)(C)C)cc1NC(=O)c1ccccc1C(=O)O,0,0,0,0,0,36.4,80.6,0
COc1ccc(S(=O)(=O)NC(=O)C2(C)CCN2C(=O)CC2CC2)cc1 (centres undefined),-,0,0,-,0,0,-,-
Cc1[nH]c(=O)nc(SCc2cccc(Cl)c2)c1C#N,0,0,0,0,0,0,-,-
Cc1ccc(-n2nc3c(=S)[nH]nc(C)c3c2C)cc1,0,0,0,0,0,111,122,0
COc1ccc(-c2nc3ccc(Br)cn3c2Cc2cccc(F)c2)cc1OC,-,0,-,-,-,36,65,0
CN(CC(=O)Nc1ccccc1C(F)(F)F)C(=O)c1cc(-c2cccs2)nn1-c1ccccc1,0,0,0,-,0,25,49,0
Cc1cc(C(=O)CSc2nc3ccccc3[nH]2)c(C)n1CC1CCCO1 (centres undefined),0,0,0,0,0,44,34,38
Cc1cccc(/C=N/NC(=O)c2c(-c3ccccc3)noc2C)c1O,0,0,0,0,0,26,0,0
CCSCCOC(=O)C1=C(C)NC(=O)NC1c1cc(OC)ccc1OC (centres undefined),0,0,0,0,0,0,-,-
O=C1C(Nc2ccc(O)cc2)=C/C(=N/S(=O)(=O)c2cccs2)c2ccccc21,0,108,0,0,0,46,59,99
SMILES,MazF activator,CCHFV vOTU inh,Vc quorum ag,DUSP3 inh,Yp Topo-I inh,PrPC surface inh,PrPC confirm,LD9 tox
CN1C(=O)C(C)(C)c2cc(S(=O)(=O)N3CCCC(C(=O)NCc4ccc(Cl)cc4)C3)ccc21 (centres undefined),0,0,0,0,0,41,45,0
O=C(c1cccs1)N1C[C@H](O)[C@@H](n2cc(-c3ccc(F)cc3)nn2)C[C@@H]1c1ccccc1,0,0,0,-,0,0,-,-
Cc1ccc(-n2c(SCC(=O)c3ccccc3Cl)nnc2-c2cnccn2)cc1,-,0,-,-,-,0,-,-
CCOC(=O)C1(Cc2cccc(Cl)c2)CCCN(C(=O)c2ccco2)C1 (centres undefined),0,0,0,0,0,0,-,-
C=C1CC2(CC(c3ccccc3)OC(c3ccccc3)C2)OC1=O (centres undefined),0,0,0,-,0,49.2,0,69.8
O=C(NC1CCCCC1)C(c1ccccc1F)n1c(=O)c(-c2ccco2)nc2ccccc21 (centres undefined),-,0,-,-,-,0,-,-
O=S(=O)(NC1c2cccc3cccc(c23)C1N1CCN(CCO)CC1)c1ccccc1 (centres undefined),0,0,0,0,0,34,0,0
